Measured values reported in PubChem BioAssay AID493170 (National Center for Advancing Translational Sciences (NCATS), 2011).
Records with an inconclusive call do not appear. A call without a number means that no potency is given here. The source made the active and inactive calls. The call rests on the fitted dose curve; in most records, active means well fitted inhibition curve with a large enough effect; inconclusive means small, poorly fitted or top-dose-only effect, or effect the other way; inactive means flat fitted curve, though single readings scatter.

Biological target: Ubiquitin carboxyl-terminal hydrolase 2 (Homo sapiens) (UniProt O75604)
Test: Ub-rhodamine 110 based assay for inhibitors Ubiquitin-specific Protease USP2a; further: nearly all actives have a fitted effect of over 50% in size
Details: USP2a Ub-rhodamine110 cleavage, fluorescence; series mostly up to 38.3 µM
Procedure, shortened: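 5 nM USP2a preincubated with compounds for 30 min at RT in 20 mM Tris-HCl pH 8.0, 2 mM CaCl2, 2 mM beta-mercaptoethanol, 0.05% CHAPS. Cleavage of 150 nM Ub-rhodamine 110 read kinetically (Ex 485/Em 531) for 7 min.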
Potency means the concentration at half of the fitted maximal effect.

Sequence of Ubiquitin carboxyl-terminal hydrolase 2 (Homo sapiens) (O75604 whole entry, looked up): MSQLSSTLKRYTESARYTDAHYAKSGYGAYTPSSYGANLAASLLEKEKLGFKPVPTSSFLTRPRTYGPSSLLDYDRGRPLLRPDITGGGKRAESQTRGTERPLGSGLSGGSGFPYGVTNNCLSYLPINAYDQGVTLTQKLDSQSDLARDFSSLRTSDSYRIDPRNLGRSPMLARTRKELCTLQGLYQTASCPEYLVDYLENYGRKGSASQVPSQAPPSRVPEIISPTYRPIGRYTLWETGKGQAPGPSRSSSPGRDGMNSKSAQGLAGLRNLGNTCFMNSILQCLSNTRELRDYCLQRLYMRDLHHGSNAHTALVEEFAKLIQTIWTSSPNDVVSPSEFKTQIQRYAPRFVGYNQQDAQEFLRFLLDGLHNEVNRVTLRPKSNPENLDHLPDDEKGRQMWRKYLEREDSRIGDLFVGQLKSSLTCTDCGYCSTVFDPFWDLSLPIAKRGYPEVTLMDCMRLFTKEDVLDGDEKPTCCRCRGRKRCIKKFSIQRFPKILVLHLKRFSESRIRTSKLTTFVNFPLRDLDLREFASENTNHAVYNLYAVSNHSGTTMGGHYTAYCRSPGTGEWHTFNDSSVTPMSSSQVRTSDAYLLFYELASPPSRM

SMILES	Potency
O=C(COc1ccccc1)N1CCN(C(=O)Cc2ccccc2)CC1	inactive
CCNc1sc(C(=O)c2cccs2)c(N)c1-c1nc2ccccc2s1	inactive
CCOC(=O)c1[nH]c2ccc(OC)cc2c1NC(=O)CCN1CCC(C)CC1	inactive
COC(=O)C1Sc2[nH]c(=O)sc2C(c2ccc(Cl)cc2)C1C(=O)OC (centres undefined)	inactive
CCCCCc1ccc(OCCOCCn2c[n+](C)c3ccccc32)c(CCCCC)c1	inactive
O=c1cc(CO)oc(CN2CCN(Cc3ccccc3)CC2)c1O	inactive
c1ccc(Nc2c3c(nc4ncnn24)CCC3)cc1	inactive
CCn1nnnc1SCC(=O)Nc1cccc(C)n1	inactive
O=C(/C=N/O)NCc1cccnc1	inactive
COc1ccc(-c2nc3cc(NC(=O)Cc4ccc(OC)c(OC)c4)ccc3o2)cc1	inactive
O=C(COC(=O)/C=C/c1ccc(Cl)cc1)NC1CC1	inactive
O=C(N/N=C/c1ccc(F)cc1)c1cc(-c2ccco2)nc2ccccc12	2 µM (active)
O=C(c1ccc([N+](=O)[O-])cc1)N(Cc1ccc(Cl)cc1)N1C(=O)CCCC1=O	inactive
O=C(Nc1ccc2c(c1)OCO2)NC1(C(F)(F)F)Oc2ccccc2O1	inactive
CCCCNc1nc2ccccc2nc1NS(=O)(=O)c1cccs1	inactive
Cc1ccc(C(C)C)c(OCc2nn(CC(=O)c3ccc(OC(F)F)cc3)c3[n+]2CCCCC3)c1	inactive
NC(=O)CC(NC(=O)Cc1ccc(Br)cc1)c1ccc(N2CCC(Cc3ccccc3)CC2)c([N+](=O)[O-])c1 (centres undefined)	inactive
O=C1NC[C@@H](c2ccccc2)OC(=O)[C@@H](Cc2ccc(F)cc2)CC/C=C/C[C@@H]1CC(=O)N(CCO)Cc1ccccc1	inactive
FC(F)(F)c1cnc2c(c1)Nc1ccccc1S2	inactive
Cc1nn(C)cc1CNC(=O)c1ccc(Br)o1	inactive
Cc1ccc(SCc2cc(=O)c3c(=O)n(-c4ccccc4)[nH]c3[nH]2)cc1	inactive
COc1ccc(/C=N/NC(=O)c2nn(-c3ccccc3)c(=O)c3c(N)scc23)cc1	10 µM (active)
Cc1cccn2c(=O)c3cc(C(=O)NCCN4CCOCC4)c(=N)n(CCN4CCOCC4)c3nc12	inactive

SMILES	Potency
CCOc1ccc2nc(NC(=O)Nc3ccccc3)sc2c1	inactive
C=CC[C@H](CC(=O)N[C@H](CO)Cc1ccccc1)C(=O)N[C@@H](COC(=O)[C@@H](CC=C)CC(=O)OC(C)(C)C)Cc1c[nH]c2ccccc12	inactive
COc1ccc(NC(=O)CN(Cc2ccccc2)S(C)(=O)=O)cc1	inactive
Cn1c2ccccc2c2nnc(SC3CCOC3=O)nc21 (centres undefined)	inactive
COc1ccc(S(=O)(=O)N2CCCCC2)cc1NC(=O)Cc1c[nH]c2ccccc12	inactive
Cc1cc(-c2nnc3n2N=C(c2ccc(-c4ccccc4)cc2)CS3)n[nH]1	11.2 µM (active)
O=C(NC1CCCCC1)C(c1ccco1)N(C(=O)c1csnn1)c1cccc(F)c1 (centres undefined)	inactive
c1ccc(-c2ccccc2OCCCN2CCOCC2)cc1	inactive
CS(=O)(=O)c1nc(-c2ccc(Br)cc2)cc(-c2ccccc2)c1C#N	inactive
O=C(c1cc(-c2ccco2)on1)N1CCc2ccccc2C1	10 µM (active)
O=C(CSc1nc2ccccc2c(=O)n1CC1CCCO1)NCc1ccccc1 (centres undefined)	inactive
COc1ccc(C(=O)C[N+]2(C)CCOCC2)cc1	inactive
O=C(COC(=O)c1cc(-c2ccc(Cl)s2)nc2ccccc12)NCc1ccco1	11.2 µM (active)
CCOc1ccccc1N(CC(=O)NC(C)(C)C)C(=O)c1ccc(CN2CCOCC2)o1	inactive
Nc1ccc2nc(-c3ccc(N)c(Cl)c3)[nH]c2c1	inactive
CC(C)c1ccc(CCNC(=O)c2ccc([N+](=O)[O-])cc2)cc1	inactive
O=C(CSc1nc2ccccc2[nH]1)Nc1ccc2c(c1)OCCO2	inactive
CCOc1cc(N2CCOCC2)c(OCC)cc1NC(=O)Cc1cn2ccsc2n1	inactive
O=C(N/N=C/C=C/c1ccccc1)c1ccncc1	inactive
CC(C)CCn1c(CN2CCN(C(=O)c3ccco3)CC2)nc2c1c(=O)n(C)c(=O)n2C	inactive
CCOc1ccc(S(=O)(=O)N(CC(=O)O)c2ccccc2)cc1	inactive
Cc1ccc(S(=O)(=O)Nc2ccc(N3CCOCC3)cc2)cc1	inactive
FC(F)Sc1ccc(NC(=S)NC2CCCCC2)cc1	inactive

SMILES	Potency
O=C(O)CP(=O)(c1ccccc1)c1ccccc1	inactive
Cc1ccc(NC(=O)CSc2nnc(COc3ccc(C#N)cc3)n2-c2ccccc2)cc1C	inactive
O=S(=O)(NC1CCSc2ccccc21)c1ccccc1 (centres undefined)	inactive
CC(C)(C)[C@H]1COC(=O)[C@@H](Cc2ccc(F)cc2)C/C=C\C[C@@H](CC(=O)N[C@@H](CO)Cc2ccccc2)C(=O)N1	inactive
O=C(O)/C=C/c1ccc(S(=O)(=O)Nc2ccccc2C(=O)Nc2ccc(F)cc2)cc1	inactive
CCn1c2ccccc2c2nc3ccccc3nc21	inactive
CC(C)OCCCNC(=O)c1c(N)n(/N=C/c2ccccn2)c2nc3ccccc3nc12	inactive
Cc1ccc(S(=O)(=O)Nc2ccccc2-c2ccccc2NS(=O)(=O)c2ccc(C)cc2)cc1	8.91 µM (active)
COc1ccc(/C=N\NC(=O)c2cc(O)c(O)c(O)c2)cc1COc1ccc(C(=O)OCC(C)C)cc1	2.82 µM (active)
CCC(C)(C)n1nnnc1C(c1ccc(C)cc1)N1CCCC1 (centres undefined)	inactive
COCCn1nnnc1CN(CCc1ccccc1)Cc1cc2ccc(C)cc2[nH]c1=O	inactive
Cc1c(NC(=O)C2CCCN(S(=O)(=O)c3cnc[nH]3)C2)c(=O)n(-c2ccccc2)n1C (centres undefined)	inactive
CCn1c(CN2CCOCC2)nnc1SCC(=O)Nc1ccc(C(C)=O)cc1	inactive
O=C(O)C(Cc1ccccc1)N1C(=O)/C(=C/C=C/c2ccco2)SC1=S (centres undefined)	11.2 µM (active)
CCOC(=O)N1CCN(CC(=O)n2c(C)c(C)c3ccccc32)CC1	inactive
CC(=O)c1ccc(NC(=O)CC(NCCC2=CCCCC2)C(=O)O)cc1 (centres undefined)	inactive
CC(C)c1ccc(NC(=O)C(c2ccc3c(c2)OCO3)N2CCCCC2)cc1 (centres undefined)	inactive
COc1ccccc1C1NC(c2ccccc2OC)C(C)C(=O)C1C (centres undefined)	inactive
O=[N+]([O-])c1ccc2nc(C(O)C(O)c3nc4ccc([N+](=O)[O-])cc4[nH]3)[nH]c2c1 (centres undefined)	11.2 µM (active)
CC(C)(C)[C@H]1COC(=O)[C@@H](Cc2ccc(F)cc2)C/C=C\C[C@@H](CC(=O)N[C@H](CO)Cc2ccccc2)C(=O)N1	inactive
O=C(CNC(=O)c1ccco1)Nc1ccc(S(=O)(=O)N2CCCC2)cc1	inactive
Cc1ccc(S(=O)(=O)Nc2ccccc2C(=O)Nc2nc(-c3ccc(F)cc3)cs2)cc1	7.08 µM (active)
Cc1ccc(/C=C2/SC(=S)N(c3ccc(S(=O)(=O)Nc4nccs4)cc3)C2=O)cc1	3.55 µM (active)
